Screening data: PubChem BioAssay, National Center for Advancing Translational Sciences (NCATS)
Sampled rows, rich in hits. Any-hit rate of the full collection: about 7.5%.
FLuc modulator – inhibits or activates purified firefly luciferase, miR-21 counter-screen; 6.9% of 360,000 active; AID 588342; P08659; purified FLuc, Km substrates, luminescence inhibition; Potency, µM (series often up to 57.5 µM), inactives show at the highest dose activity change, negative = inhibition, actives largely listed as inhibitors;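 further: plate controls were vehicle for no effect and reference inhibitor for full effect; nearly all actives have a fitted effect of over 55% in size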
Target sequence (P08659 whole entry, looked up): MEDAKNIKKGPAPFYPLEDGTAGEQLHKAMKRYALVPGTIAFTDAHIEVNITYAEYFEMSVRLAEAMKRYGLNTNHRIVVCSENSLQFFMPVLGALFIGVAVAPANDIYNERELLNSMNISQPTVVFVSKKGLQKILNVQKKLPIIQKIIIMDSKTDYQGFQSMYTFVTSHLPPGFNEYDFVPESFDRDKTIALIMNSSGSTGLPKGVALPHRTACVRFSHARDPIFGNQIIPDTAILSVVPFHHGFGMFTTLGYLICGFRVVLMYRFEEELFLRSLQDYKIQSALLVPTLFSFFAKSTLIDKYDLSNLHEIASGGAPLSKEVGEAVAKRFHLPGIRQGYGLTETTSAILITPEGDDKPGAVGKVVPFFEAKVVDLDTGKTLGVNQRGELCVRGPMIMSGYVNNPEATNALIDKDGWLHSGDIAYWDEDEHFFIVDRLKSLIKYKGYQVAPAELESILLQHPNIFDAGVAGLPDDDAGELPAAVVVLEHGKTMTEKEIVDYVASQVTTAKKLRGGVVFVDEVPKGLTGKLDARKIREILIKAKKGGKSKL
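Purified P. pyralis luciferase, 10 nM final, with Km-level 10 uM D-luciferin and 10 uM ATP in 50 mM Tris acetate pH 7.5, 10 mM Mg acetate, 0.01% Tween-20, 0.05% BSA; 6-point qHTS titration about 60 µM downward; luminescence read.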
SMN2 splice up – enhancers of SMN2 splice variant expression. HEK293 SMN2-luciferase splicing reporter, luminescence, 30-36 h. Potency, µM (series often up to 46.1 µM), for the others: top-dose activity change, positive = activation, actives largely listed as activators. 2.8% of 210,000 active. AID 1458; further: % of control where 0% means no effect; nearly all actives have a fitted effect of over 55% in size
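HEK293 cells carry an SMN2 minigene-luciferase reporter in which exon 7 inclusion puts luciferase in frame. Cells were seeded at 2000 cells/well, attached for 10-12 hours, then exposed to compounds for 30-36 hours at 37C before ONE-Glo luminescence.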
Rab9 prom act – Rab9 promoter activation. Huh7 Rab9 promoter-luciferase reporter, luminescence, 24 h. Potency, µM (series often up to 9.22 µM), inactives show at the top dose activation, negative = inhibition, usual class: activators. 2.8% of 320,000 active. AID 485297; further: % of control where 0% means no effect; nearly all actives have a fitted effect of over 60% in size
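Measured in stably transfected Huh7 cells bearing a Rab9 promoter–luciferase construct: 24 h compound treatment at 37 °C, followed by luminescence detection.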
NPC1 promoter act – activates the NPC1 promoter; Huh7 NPC1 promoter luciferase reporter, 24 h; Potency, µM (series often up to 9.22 µM), without a hit: at the highest dose activation, hits mostly activators; 2.4% of 320,000 active; AID 485313; further: % of control where 0% means no effect; nearly all actives have a fitted effect of over 60% in size
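Compounds in DMSO were transferred onto Huh7 NPC1-luciferase reporter cells pre-incubated 2 h; after 24 h at 37 °C, Amplite reagent was dispensed and luminescence recorded 10 min later.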
ELG1 genotoxic – induces genotoxicity in HEK293T cells with luciferase-tagged ELG1; HEK293T ELG1-luciferase reporter, luminescence, 16 h; Potency, µM (highest dose often 46 µM), for the others: top-dose activity change, positive = activation, hits mostly activators; 1.3% of 330,000 active; AID 504466; further: % of control where 0% means no effect; nearly all actives have a fitted effect of over 60% in size
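Luminescence read-out: rising ELG1-luciferase signal, reflecting elevated ELG1 protein under genetic stress, flags genotoxic compounds. Cells were treated for 16 hr at 37 °C before ONE-Glo detection.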
Starred values were filed as active, the others as inactive; ? = inconclusive; / = not tested or not shown; [ ] = remark or other dose. The call rests on the fitted dose curve; in most records, active means well fitted curve in the direction sought with a large enough effect; inconclusive means small, poorly fitted or top-dose-only effect, or another doubt; inactive means no such curve, though single readings can be large; an effect the other way counts as inactive or inconclusive. Potency means the concentration at half of the fitted maximal effect.

SMILES	FLuc modulator	SMN2 splice up	Rab9 prom act	NPC1 promoter act	ELG1 genotoxic
COC(=O)CSc1nc2ccc(NC(=O)c3ccccc3C(=O)N3CCOCC3)cc2s1	-4%	/	1%	-1%	1%
O=C(O)c1ccc(N/N=C/c2ccc(-c3cc(Cl)ccc3Cl)o2)cc1	9.5µM*	/	?	?	?
COc1ccc(/C=N/NC(=O)c2cccc(C(=O)N/N=C/c3ccc(OC)cc3)n2)cc1	0.3µM*	/	25%	15%	?
CC(=O)NS(=O)(=O)c1ccc(NC(=O)C(C)NS(=O)(=O)/C=C/c2ccccc2)cc1 (configuration not stated)	/	/	/	/	0%
CCN(CC)S(=O)(=O)c1cccc(C(=O)Nc2ccccc2C(=O)Nc2ccc(OC)cc2)c1	8.5µM*	/	/	/	/
Cc1cc(C(=O)COC(=O)c2ccc[nH]c2=O)c(C)n1-c1ccc(Br)cc1	?	?	?	22%	11%
CS(=O)(=O)c1ccc2nc(NC(=O)c3cccs3)sc2c1	0.67µM*	2.2µM*	0.4µM*	0.4µM*	0.92µM*
COc1ccc(C(=O)c2ccccc2O)c(O)c1	1%	2%	2%	-1%	5%
COc1ccc(S(=O)(=O)Nc2ccccc2C(=O)N2CCOCC2)cc1F	-1%	/	4%	9%	0%
O=C(COc1ccc2ccccc2c1)NNC(=O)Cc1cccc2ccccc12	3%	-16%	0%	-5%	1%
CCOC(=O)C1CCC(CN(Cc2ccc(Cl)cc2)S(=O)(=O)c2cccc(Cl)c2C)CC1 (configuration not stated)	-2%	/	/	/	/
CCCOc1ccc(-c2csc(N)n2)cc1[N+](=O)[O-]	11µM*	11µM*	2.8µM*	?	?
CC(C)c1nnc(NC(=O)CSc2nnc(NC(=O)c3c(F)cccc3F)s2)s1	8.5µM*	28%	28%	18%	16%
O=C(N/N=C/c1ccc(Br)s1)c1ccccn1	4.8µM*	3.5µM*	1.4µM*	2.8µM*	9.2µM*
Brc1ccccc1OCCCOc1cccc2cccnc12	11µM*	/	4µM*	?	?
COC(=O)C(Cc1ccc(OC(=O)c2ccccc2C)cc1)N1Cc2ccccc2C1=O (configuration not stated)	-14%	?	?	?	-1%
COc1ccc(C(=O)NC(=O)NC2(C(Cl)(Cl)Cl)OCCO2)cc1	0.95µM*	2.2µM*	0.25µM*	0.35µM*	0.65µM*
COc1ccc(/C=C/C(=O)c2ccc(OC)cc2OC)cc1	12µM*	/	12%	20%	5%
c1ccc(-c2cc3n(c2)CCc2ccccc2-3)cc1	4.8µM*	11µM*	3.2µM*	3.5µM*	-6%
O=C(Cc1ccccc1F)Nc1nc(-c2cccnc2)cs1	-6%	7%	15%	1%	-8%
Cc1ccccc1CN1CCCN(CC(=O)Nc2c(C)cccc2C)S1(=O)=O	0%	/	/	/	/
O=C(Nc1ccccc1F)c1ccc(-c2ccccc2)s1	1.5µM*	?	/	/	/
Cc1ccc(Nc2nc(C(=O)NCc3ccco3)cs2)cc1	24µM*	-15%	-2%	11%	-3%
c1ccc2c(c1)nc(Nc1ccc(N3CCCCC3)cc1)c1nncn12	4.8µM*	/	-5%	1%	1%
COc1ccc(-c2[nH]ncc2CN2CCCO2)cc1F	0%	/	2%	-4%	3%
SMILES	FLuc modulator	SMN2 splice up	Rab9 prom act	NPC1 promoter act	ELG1 genotoxic
CC(C)(C)c1ccc(C(=O)NCCCNC(=O)c2ccco2)cc1	15µM*	/	1%	-4%	2%
CC(=O)Nc1ccc2nc(NC(=O)COc3ccc(C)cc3)sc2c1	-7%	10%	16%	13%	7%
CC(=O)Nc1ccc(C2NC(=O)c3ccccc3O2)cc1 (configuration not stated)	-2%	/	10%	7%	-1%
Cc1ccccc1OCCC(=O)Nc1cc(S(=O)(=O)N2CCOCC2)ccc1OC(C)C	-2%	/	1%	-4%	-4%
COc1ccc([N+](=O)[O-])cc1NC(=O)C(C)OC(=O)Cn1[nH]c(=O)c2ccccc2c1=O (configuration not stated)	0%	/	-7%	1%	-5%
O=C(Cc1ccccc1F)Nc1ccc(SC(F)F)cc1	5.4µM*	13µM*	1.6µM*	4µM*	?
Nc1ccc(Oc2cc(N)cc(Oc3ccccc3)c2)cc1	6µM*	/	?	2µM*	?
CCOC(=O)c1ccc(N/C=C/C(=O)c2ccc(OC)cc2)cc1	0%	-9%	1%	-1%	7%
CCN=c1scc(C)n1/N=C/c1ccc(O)c(O)c1O	3.4µM*	-15%	20%	1%	-4%
O=C(OCC(=O)N1CCN(C(=O)c2ccco2)CC1)c1cc(-c2ccc(Cl)c(Cl)c2Cl)nc2ccccc12	-12%	-9%	4%	1%	-5%
C=CCn1c(C(C)NC(=O)c2cccc(C)c2)n[nH]c1=S (configuration not stated)	2%	10%	-10%	-2%	-4%
CN(C)S(=O)(=O)c1ccc(/C(O)=C2/C(=O)C(=O)N(Cc3cccnc3)C2c2cccs2)cc1 (configuration not stated)	-7%	/	3%	-3%	0%
C/C(=N/Nc1ncc(Br)cn1)c1ccc(Br)cc1	-27%	/	16%	8%	2%
O=C(CSc1nc(-c2ccccc2)ns1)N1CCOCC1	?	/	2.8µM*	2.5µM*	23µM*
Cc1csc2nc(CNS(=O)(=O)c3ccc(-c4ccccc4)cc3)cn12	3%	-34%	1%	-9%	-5%
O=C(NCc1cccc(F)c1)C1CCC(=O)N(C2CC2)C1 (configuration not stated)	0%	/	1%[1.84 µM]	-1%	11%
CC(C)CCn1c(=O)c2sccc2n2c(CCCC(=O)Nc3ccc(C(C)C)cc3)nnc12	2%	/	/	/	/
COc1ccc2c(c1)-c1nc(NC(=O)c3cccs3)sc1CC2	19µM*	4%	20%	3%	-1%
COc1cccc(-c2nc(-c3ccncc3)no2)c1	5.4µM*	/	1.4µM*	2.8µM*	?
CCOC(=O)Nc1cccc(Nc2ccccc2)c1	?	0%	-2%	2%	?
CC1(C(=O)OCC(=O)Nc2ccc(C(N)=O)cc2)CC1(Cl)Cl (configuration not stated)	4%	92%	1%	-1%	8%
CCOc1ccc(Nc2nc(-c3cccnc3)cs2)cc1	?	/	2.2µM*	2.2µM*	?
O=C(N/N=C/c1ccccc1)c1cc(-c2ccc3c(c2)OCO3)n[nH]1	-5%	15%	-2%	-5%	2%
Cc1ccc2nc(C)cc(N/N=C/c3cccc(O)c3)c2c1	0%	/	-1%	-1%	-2%
COc1ccc2c(c1)CCc1c(C(=O)NC3CCCCC3)noc1-2	1.3µM*	7.1µM*	1.1µM*	1.4µM*	?
O=C(CN(C(=O)CNS(=O)(=O)c1ccccc1)c1ccc(F)cc1)NCc1ccco1	2%	/	-1%	3%	-4%
Cc1ccc2nc(NC(=O)c3cccs3)sc2c1	0.48µM*	2.5µM*	?	0.5µM*	0.26µM*
COc1ccc(-c2nnc(SCc3ccccc3F)o2)cc1	1.5µM*	11µM*	1.4µM*	1.3µM*	1µM*
Cc1csc(NC(=O)c2cc(C)oc2C)n1	21µM*	58%	?	?	12%
Cc1ccc(C)c(N2CCN(C(=O)Cc3ccc(NC4=NC5CS(=O)(=O)CC5S4)cc3)CC2)c1 (configuration not stated)	-2%	/	-7%	-1%	-2%
